# From PubChem BioAssay (NCATS)
# Where “and” joins values, the source holds several entries; their conditions need not be identical. Equal values may be shown once. Inconclusive results are not listed. Calls of active or inactive are those of the source. Unless noted, calls come from the whole dose curve; as a rule, active = well fitted curve in the direction sought with a large enough effect; inconclusive = small, poorly fitted or top-dose-only effect, or another doubt; inactive = no such curve, though single readings can be large; an effect the other way counts as inactive or inconclusive.
# Assays:
# [1] = qHTS Assay for Identifying Gametocytocidal Compounds (AID 743244); note: potency is the fitted concentration of half-maximal effect;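 for max response: % is set by controls: 0 for no effect and ±100 for the full control effect; actives lower the fluorescent signal which means gametocytes are killed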; conditions: P. falciparum 3D7 stage III-V gametocytes, alamarBlue, 72 h; max response: stronger effect = lower value
# Outline: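 Late gametocytes (III–V), P. falciparum 3D7; 72 h drug, then 24 h alamarBlue; resazurin reduction read by fluorescence.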
# [2] = qHTS assay for cell viability of HEK293 cells (AID 743288); conditions: ATP luminescence (CellTiter-Glo), 18 h; max response: stronger effect = lower value; note: nearly all actives have a fitted effect of over 50% in size; note: potency is the fitted concentration of half-maximal effect; for max response: % is set by controls: 0 for no effect and ±100 for the full control effect
# Outline: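 Steps: plate 2,000 parental HEK293 cells per well; incubate ≥5 h, 37 C; add compounds in DMSO; incubate 18 h, 37 C; add CellTiter-Glo; wait 30 min at room temperature; read luminescence.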
# [3] = qHTS assay for cell viability of the p53RE-bla HCT-116 cell line (AID 743292); note: nearly all actives have a fitted effect of over 55% in size; note: potency is the fitted concentration of half-maximal effect
# Outline: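 Compound-exposed HCT-116 (p53RE-bla) cells, 4,000 per well, were kept 16 h at 37 C following a 5 h preincubation. Cell number was estimated from total ATP by CellTiter-Glo luminescence read after 30 min at room temperature.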
# [4] = qHTS profiling of the MIPE4 collection as inhibitors of Plasmodium falciparum (3D7) proliferation (AID 743344; call rule not given here;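 note: scaled between DMSO vehicle wells and 0.29 µM artemisinin as full inhibition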); conditions: P. falciparum 3D7 in erythrocytes, SYBR Green DNA fluorescence, 72 h; at 28.5 µM (top of the series) unless noted
# Outline: (§1)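 Parasite DNA was quantified by SYBR Green I fluorescence (ex 485, em 535 nm) after overnight lysis in saponin/Triton buffer at room temperature. Cultures at 0.3% parasitemia and 2.5% hematocrit were first exposed to compound for 72 h at 37 C; signals were normalised to artemisinin (0.29 uM) and vehicle wells.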
# [5] = qHTS profiling of the MIPE4 collection as inhibitors of Plasmodium falciparum (DD2) proliferation (AID 743345; call rule not given here); conditions: P. falciparum Dd2 in erythrocytes, SYBR Green DNA, 72 h; at 28.5 µM (top of the series) unless noted
# Outline: as §1
# [6] = qHTS profiling of the MIPE4 collection as inhibitors of Plasmodium falciparum (DD2) proliferation (Rep 2) (AID 743346; call rule not given here); conditions: P. falciparum Dd2 in erythrocytes, SYBR Green DNA, 72 h; at 28.5 µM (top of the series) unless noted
# Outline: as §1
# [7] = qHTS profiling for inhibitors of Plasmodium falciparum (HB3) proliferation (AID 743324); conditions: Plasmodium falciparum HB3 blood-stage proliferation; at 28.7 µM (top of the series) unless noted;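 note: 100% = DMSO vehicle wells and 0% = artemisinin-treated control wells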
# Outline: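 SYBR Green fluorescence (485 ex/535 em) of lysed cultures, incubated overnight at room temperature in the dark, quantifies parasite DNA. Infected erythrocytes at 0.3% parasitemia and 2.5% hematocrit were exposed 72 h; values normalized to DMSO and 0.29 uM artemisinin controls.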
compound,measurement,setting,value
Nc1ccc(S(N)(=O)=O)cc1,max response,[1],6.71% (inactive)
same,max response,[2],-1.9% (inactive)
same,Potency,[3],inactive
same,"parasite growth, % of DMSO control",[4],105%
same,"parasite growth remaining, % of DMSO control (lower = more inhibition)",[5],15.1%
same,"parasite growth, % of control (lower = inhibition)",[6],95.9%
Oc1ccc(OCc2ccccc2)cc1,max response,[1],3.93% (inactive)
same,"parasite growth, % of DMSO control",[4],89.5%
same,"parasite growth remaining, % of DMSO control (lower = more inhibition)",[5],123%
same,"parasite growth, % of control (lower = inhibition)",[6],83.5%
C=CCc1cc(OC)c(O)c(C(=O)NCCO)c1,max response,[1],-5.25% (inactive)
CC1Cc2ccccc2N1NC(=O)c1ccc(Cl)c(S(N)(=O)=O)c1 (stereo not drawn),max response,[1],1.41% (inactive) and -0.446% (inactive)
NS(=O)(=O)c1cc(C(=O)O)c(NCc2ccco2)cc1Cl,max response,[1],3.33% (inactive)
same,max response,[2],5.51% (inactive) and -8.33% (inactive)
same,Potency,[3],inactive
same,"parasite growth, % of DMSO control",[4],58.2%
same,"parasite growth remaining, % of DMSO control (lower = more inhibition)",[5],103%
Nc1cccc2c1CN(C1CCC(=O)NC1=O)C2=O (stereo not drawn),max response,[1],12.8% (inactive) and 1.91% (inactive)
same,"remaining proliferation (% of control), lower = more inhibition",[7],96.8% [at 57.5 µM] and 102% [at 57.5 µM]
same,"parasite growth, % of DMSO control",[4],83.6% [at 57.5 µM]
same,"parasite growth remaining, % of DMSO control (lower = more inhibition)",[5],107% [at 57.5 µM]
same,"parasite growth, % of control (lower = inhibition)",[6],127% [at 57.5 µM]
CCOC(=O)C1=C[C@@H](OC(CC)CC)[C@H](NC(C)=O)[C@@H](N)C1,max response,[1],-3.59% (inactive)
O=C(NC(Cc1cc(=O)[nH]c2ccccc12)C(=O)O)c1ccc(Cl)cc1 (stereo not drawn),max response,[1],22.1% (inactive)
same,"parasite growth, % of DMSO control",[4],88.9%
same,"parasite growth remaining, % of DMSO control (lower = more inhibition)",[5],96.8%
same,"parasite growth, % of control (lower = inhibition)",[6],89.9%
O=C(O)c1cn(-c2ccc(F)cc2)c2cc(N3CCNCC3)c(F)cc2c1=O,max response,[1],2.27% (inactive)
same,"parasite growth, % of DMSO control",[4],92.9%
same,"parasite growth remaining, % of DMSO control (lower = more inhibition)",[5],67.2%
same,"parasite growth, % of control (lower = inhibition)",[6],50.7%
Nc1nc(Cl)nc2c1ncn2[C@H]1C[C@H](O)[C@@H](CO)O1,max response,[1],30.7% (inactive) and 5.06% (inactive)
same,max response,[2],-15% (inactive)
same,Potency,[3],inactive
same,"parasite growth, % of DMSO control",[4],102%
same,"parasite growth remaining, % of DMSO control (lower = more inhibition)",[5],90.9%
same,"parasite growth, % of control (lower = inhibition)",[6],114%
O=C(OC1C[C@H]2CC[C@@H](C1)[N+]21CCCC1)C(O)(c1ccccc1)c1ccccc1 (stereo partly drawn),max response,[1],-10.3% (inactive)
CC(C)C[C@H](NC(=O)[C@H](Cc1ccccc1)NC(=O)c1cnccn1)B(O)O,Potency,[1],118 nM (active) and 316 nM (active)
same,"remaining proliferation (% of control), lower = more inhibition",[7],-0.165%
same,"parasite growth, % of DMSO control",[4],4.91%
same,"parasite growth remaining, % of DMSO control (lower = more inhibition)",[5],7.19%
same,"parasite growth, % of control (lower = inhibition)",[6],7.61%
CCCCC(CC)COC(=O)C(C#N)=C(c1ccccc1)c1ccccc1 (stereo not drawn),max response,[1],17.2% (inactive)
same,max response,[2],-27.9% (inactive)
same,Potency,[3],inactive
same,"parasite growth, % of DMSO control",[4],9.47%
same,"parasite growth remaining, % of DMSO control (lower = more inhibition)",[5],18.3%
same,"parasite growth, % of control (lower = inhibition)",[6],11.9%
Cc1cccc(C)c1OCC(=O)N[C@@H](Cc1ccccc1)[C@@H](O)C[C@H](Cc1ccccc1)NC(=O)[C@H](C(C)C)N1CCCNC1=O,Potency,[1],11.2 µM (active) and 6.62 µM (active)
same,"remaining proliferation (% of control), lower = more inhibition",[7],0.361%
same,"parasite growth, % of DMSO control",[4],6.88%
same,"parasite growth remaining, % of DMSO control (lower = more inhibition)",[5],8.67%
same,"parasite growth, % of control (lower = inhibition)",[6],16.3%
Cc1ccc(S(=O)(=O)NC(=O)NN2CC3CCCC3C2)cc1 (stereo not drawn),max response,[1],2.23% (inactive)
same,"parasite growth, % of DMSO control",[4],14%
same,"parasite growth remaining, % of DMSO control (lower = more inhibition)",[5],13.9%
same,"parasite growth, % of control (lower = inhibition)",[6],16.9%
COc1ccc(C2(C#N)CCC(C(=O)O)CC2)cc1OC1CCCC1 (stereo not drawn),max response,[1],4.12% (inactive)
CN(C)c1ccc2nc3ccc(=[N+](C)C)cc-3sc2c1,Potency,[1],166 nM (active) and 303 nM (active)
same,Potency,[2],11.2 µM (active)
same,Potency,[3],28.2 µM (active)
same,"remaining proliferation (% of control), lower = more inhibition",[7],14.3% [at 57.5 µM]
same,"parasite growth, % of DMSO control",[4],60.1% and 20%
same,"parasite growth remaining, % of DMSO control (lower = more inhibition)",[5],16.9% and 18.5%
same,"parasite growth, % of control (lower = inhibition)",[6],6.81% and 13.3%
S=c1nc[nH]c2nc[nH]c12,max response,[1],21.9% (inactive) and -4.09% (inactive)
same,"parasite growth, % of DMSO control",[4],68.3%
same,"parasite growth remaining, % of DMSO control (lower = more inhibition)",[5],96%
same,"parasite growth, % of control (lower = inhibition)",[6],6.58%
CCN(CC)C(=S)SSC(=S)N(CC)CC,Potency,[1],3.98 µM (active) and 60.5 nM (active) and 74.3 nM (active)
same,Potency,[3],inactive
same,"parasite growth, % of DMSO control",[4],65.9%
same,"parasite growth remaining, % of DMSO control (lower = more inhibition)",[5],92.7%
same,"parasite growth, % of control (lower = inhibition)",[6],53.4%
N[C@@H](Cc1cc(I)c(Oc2cc(I)c(O)c(I)c2)c(I)c1)C(=O)O,max response,[1],2.42% (inactive)
same,max response,[2],-6.73% (inactive)
same,Potency,[3],inactive
same,"parasite growth, % of DMSO control",[4],89.8%
same,"parasite growth remaining, % of DMSO control (lower = more inhibition)",[5],89.9%
same,"parasite growth, % of control (lower = inhibition)",[6],91.7%
Cc1ccc(C)c(OCCCC(C)(C)C(=O)O)c1,max response,[1],17.4% (inactive)
same,max response,[2],-0.77% (inactive) and -7.02% (inactive)
same,Potency,[3],inactive
same,"parasite growth, % of DMSO control",[4],5.29%
same,"parasite growth remaining, % of DMSO control (lower = more inhibition)",[5],47.3%
same,"parasite growth, % of control (lower = inhibition)",[6],8.19%
CCOC(=O)C1=C(O)C(=O)N(Cc2ccccc2)C1,max response,[1],44.6% (inactive)
same,"remaining proliferation (% of control), lower = more inhibition",[7],67.7%
same,"parasite growth, % of DMSO control",[4],74.5%
same,"parasite growth remaining, % of DMSO control (lower = more inhibition)",[5],104%
same,"parasite growth, % of control (lower = inhibition)",[6],91%
CS(=O)(=O)OCCCCOS(C)(=O)=O,max response,[1],7.28% (inactive)
same,max response,[2],-9.44% (inactive) and 3.38% (inactive) and -6.4% (inactive)
same,Potency,[3],inactive
same,"parasite growth, % of DMSO control",[4],89.8%
same,"parasite growth remaining, % of DMSO control (lower = more inhibition)",[5],77.1%
same,"parasite growth, % of control (lower = inhibition)",[6],79.3%
COCCCOc1ccnc(CS(=O)c2nc3ccccc3[nH]2)c1C (stereo not drawn),max response,[1],2.05% (inactive)
O=C(O)c1cc(=O)c2c(OCC(O)COc3cccc4oc(C(=O)O)cc(=O)c34)cccc2o1,max response,[1],10.5% (inactive)
same,"parasite growth, % of DMSO control",[4],85.2%
same,"parasite growth remaining, % of DMSO control (lower = more inhibition)",[5],96.7%
same,"parasite growth, % of control (lower = inhibition)",[6],106%
